Among all 77,000 compounds or so, about 4,600 (6%) were called active. Inconclusive results (about 1%) are left out. The sample holds actives, similar compounds and a random draw of the others, so the mix is not that of the screen.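 The calls were made as follows: active = mean inhibition above about 93%, with at least 55% of replicates each passing it (limit read from the data, passing the limit was not always enough); inconclusive = only one of those two conditions holds; inactive = neither condition holds.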

The test can be described thus: growth inhibition of T. cruzi in host fibroblasts – cell-based, beta-gal Tulahuen parasites, NIH3T3 host, luminescence, primary screen (AID 624255). Particulars: T. cruzi beta-gal in NIH3T3, GalScreen luminescence, 90 h; at 8.34 µM; stronger effect = higher value.
Regarding `C[C@@H]1CN([C@H](C)CO)C(=O)c2cc(NC(=O)Nc3ccccc3)ccc2O[C@H]1CN(C)Cc1ccc(Cl)c(Cl)c1`, the inhibition was -217% (inactive).
In the case of `CO[C@@H](CN(C)S(=O)(=O)c1cccc(Cl)c1)[C@H](C)CN([C@H](C)CO)S(=O)(=O)c1cccc(Cl)c1` it was 71.5% (inactive); in that of `C[C@@H]1CN([C@@H](C)CO)S(=O)(=O)c2ccc(C#Cc3ccc(F)cc3)cc2O[C@H]1CN(C)C(=O)c1ccccn1`, 103% (active).
Turning to `C[C@H](CO)N1C[C@H](C)[C@H](CN(C)C(=O)C2CCCCC2)Oc2ncc(C#Cc3cccc(F)c3)cc2C1=O`, the inhibition was 120% (active).
With `O=C(CN1CCOCC1)N1CCCCN2[C@H](CO)[C@H](c3ccc(-c4ccccc4)cc3)[C@@H]2C1`, the inhibition is 102% (active).
Consider `CO[C@H](C(=O)N(C)C[C@@H]1OCc2ccccc2-c2c(n(C)c3ccccc23)C(=O)N([C@@H](C)CO)C[C@H]1C)c1ccccc1`, for which the inhibition was -13.2% (inactive).
In the case of `Cc1ccc(S(=O)(=O)N(C)C[C@@H]2OCCCC[C@@H](C)Oc3ccc(NS(=O)(=O)c4ccccc4)cc3C(=O)N([C@H](C)CO)C[C@@H]2C)cc1`, the inhibition was 55% (inactive).
Regarding `Cc1ccccc1S(=O)(=O)N[C@H]1CC[C@@H](CCn2cc(Cc3ccccc3)nn2)O[C@H]1CO`, the inhibition was -21.8% (inactive).
Regarding `C[C@@H]1CN([C@@H](C)CO)C(=O)c2cc(-c3ccc(C#N)cc3)cnc2O[C@H]1CN(C)C(=O)CN(C)C`, the inhibition is 30.7% (inactive).
For the compound `C/C=C/c1ccc([C@@H]2[C@@H](CN(C)C(C)=O)N(C(=O)C3CC3)[C@H]2CO)cc1`, the inhibition was -20.4% (inactive).
Consider `O=C(Cc1ccccc1)N1CC[C@H]2[C@H](CO)Nc3ccc(-c4ccccc4F)cc3[C@H]21`, for which the inhibition is 111% (active).
With `C[C@@H]1CCCCO[C@H](CN(C)S(=O)(=O)c2cn(C)cn2)[C@H](C)CN([C@@H](C)CO)C(=O)c2cc(NC(=O)Nc3ccc(C(F)(F)F)cc3)ccc2O1`, the inhibition is 29.7% (inactive).
`O=C(C[C@H]1CC[C@@H]2[C@H](COC[C@@H](O)CN2C(=O)Nc2ccc(C(F)(F)F)cc2)O1)NCCc1ccncc1`: the inhibition is 57% (inactive).
Take `COCC(=O)N1CCCCN2[C@H](C1)[C@@H](c1ccc(-c3ccccc3)cc1)[C@@H]2CO`: the inhibition is 53.8% (inactive).
On to `CCCC#Cc1cnc2c(c1)C(=O)N([C@H](C)CO)C[C@H](C)[C@H](CN(C)C(=O)Cc1ccncc1)O2`, for which the inhibition was -5.16% (inactive).
With `Cc1noc(C)c1NC(=O)Nc1ccc2c(c1)C(=O)N([C@H](C)CO)C[C@@H](C)[C@@H](CN(C)S(=O)(=O)c1ccc(Cl)cc1)OCCCC[C@H](C)O2` the figure was 55.2% (inactive).
As to `C[C@@H]1CCCCO[C@H](CN(C)S(=O)(=O)c2ccc(Cl)cc2)[C@H](C)CN([C@H](C)CO)C(=O)c2cc(NC(=O)NC3CCCCC3)ccc2O1`, the inhibition was 92.2% (inactive).
Take `C[C@H]1CN([C@@H](C)CO)C(=O)c2cc(C3=CCCC3)cnc2O[C@@H]1CN(C)C(=O)c1ccccc1`: the inhibition is -4.66% (inactive).
Take `CN1CCN(C(=O)C[C@H]2C[C@@H]3c4cc(NC(=O)Nc5ccc(C(F)(F)F)cc5)ccc4O[C@@H]3[C@H](CO)O2)CC1`: the inhibition is -59.1% (inactive).
As for `CC(C)(O)C#Cc1ccc([C@@H]2[C@H](CO)N3CCCCN(C(=O)c4cccc(F)c4)C[C@@H]23)cc1`, the inhibition was 112% (active).

These data come from PubChem BioAssay AID624255 (Broad Institute, 2012).
